13 compounds from PubChem BioAssay can be followed below.

Assay [1] in a line: compounds altering circadian rhythm period length – cell-based, LOPAC library, luminescence reporter (AID 2774).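 Also: values are relative to mean of DMSO wells on each plate.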 As to conditions: circadian reporter cells, at 7 µM, actives lie on both sides.
Assay [2] has as its system Hepatitis C virus NS3 helicase. In words: blockers of NS3h binding to ssDNA – biochemical, fluorescence polarization, LOPAC1280 library, primary screen (AID 687035; in the data active = inhibition above about 37%). As to conditions: Purified HCV NS3 helicase, Cy5-dT15 ssDNA binding fluorescence polarization; stronger effect = higher value; concentration not given here.
A short description of assay [3]: compounds altering Cy5-DNA-NS3h complex signal – biochemical, LOPAC1280, artefact control for HCV NS3 helicase inhibitor project (AID 687037). As to conditions: Cy5-DNA-NS3h complex fluorescence interference counterscreen. For orientation: The purpose of a counterscreen is to sort out artefacts and off-target activity.
Assay [4] concerns Aerobactin synthetase IucA (Klebsiella pneumoniae). Nature of the assay: inhibition of K. pneumoniae IucA enzyme – biochemical, Tocris library, absorbance (AID 1345561).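 Also: 100% = enzyme without compound and 0% = no enzyme.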 As to conditions: purified IucA enzyme assay, absorbance (OD) read-out; stronger effect = lower value;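 tested at 8 µM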.
Assay [5] in a line: viability loss with induced miR-34 in A549 – imaging, A549 dox-inducible miR-34, nuclei and caspase counts, primary screen (AID 1347080;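 active = compounds whose cell count with miR-34 switched on is under 0.7 times the count with it off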). Conditions: A549 miR-34 inducible, Hoechst nuclei count, 48 h.
Assay [6] in a line: blockers of cellular phospholipid synthesis – cell-based, LOPAC library, screen 4, primary screen (AID 1347384). Conditions: animal cells, phospholipid biosynthesis inhibition screen; at 10 µM.
A short description of assay [7]: galactose survival enhancers in mitochondrial complex I cybrids – cell-based, galactose medium, ATP luminescence, primary screen (AID 1645843;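 active = z-score of at least 1.8 in each of two replicates, scored against plate mean and spread of sample wells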;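 also: positive z means more ATP and so rescue of galactose-driven cybrid death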). Conditions: complex I mutant cybrid cells, 72 h, stronger effect = higher value.
Assay [8] is described as follows: P. berghei load reduction in hepatocytes – cell-based, HepG2, luciferase luminescence, HepG2 viability, primary screen (AID 624349; in the data active = parasite load remaining mostly below about 12%, no sharp cut-off; inactive = mostly above about 10%;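 also: 100% = mean of DMSO negative control wells on the same plate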). As to conditions: P. berghei liver stage in HepG2, luciferase luminescence, concentration not given here; parasite load remaining: stronger effect = lower value; viability: measured here: HepG2 viability without parasites.
A short description of assay [9]: MELAS cybrid and Rieske KO viability enhancers – cell-based, MELAS cybrids, Rieske KO mouse fibroblasts, CellTiter-Glo, primary screen (AID 1508586;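 active = mean z-score across replicates of 1.96 or higher in either the MELAS or the Rieske mutant cell line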;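 also: z relative to plate mean and SD of compound and empty wells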). As to conditions: low glucose. A general note: In ATP-based viability assays light output follows the ATP content of the culture.
Assay [10] can be described thus: chitosan synthesis blockers in C. neoformans – flow cytometry, Cibacron Brilliant Red staining (AID 1347148).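 Also: compound exposure lasted three days at 37 degrees C.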 As to conditions: Cryptococcus neoformans chitosan, stronger effect = lower value; at 10 µM unless noted.
Setting [11] is: stronger effect = lower value, cell number ratio, induced over uninduced.
The mark [12] stands for this setting: measured here: relative caspase fold change +Dox/-Dox.
Where [13] appears, read: measured here: total cells with miR-34 induction, stronger effect = lower value.
Setting [14] is: measured here: total cells without miR-34 induction.
The mark [15] stands for this setting: MELAS cybrid survival, CellTiter-Glo 48 h, stronger effect = higher value.
Setting [16] is: Rieske KO mouse fibroblast survival, CellTiter-Glo 72 h.

“And” between values parts separate entries of the source, which are not always exact repeats. Identical values can stand only once. The source made the active and inactive calls. Unless noted, no rule for the calls is given here.

One may read the inhibition as the drop in the measured response relative to a control, in per cent. One may read the remaining activity as the signal under treatment as a percentage of the control signal. For `CCSC(=N)N`, in [1], the period change was 0.115 h (inactive). In [2], the inhibition is -2% (inactive). Also, the fluorescence ratio (interference) in assay [3] is 1 (inactive). Moreover, the remaining activity in [4] is 116% (inactive). In addition, the fold change is 1.03 (inactive) and 0.939 (inactive) and 0.949 (inactive) in assay [5] (setting [11]); 0.74 and 0.98 and 1.59 in assay [5] (setting [12]). Besides, the cell count in assay [5] (setting [13]) was 10300 and 5940 and 9910; in assay [5] (setting [14]) it was 10000 and 6330 and 10400. Further, in [6], the result was inactive. The z-score in assay [7] is 0.125 (inactive) and 0.13 (inactive).

Usually viability stands for a read-out of living cells in per cent, often relative to untreated cells. In the case of `CC(C)NC[C@H](O)COc1ccc(CC(N)=O)cc1`, in assay [1], the period change was -0.06 h (inactive). Also, in assay [8], the parasite load remaining is 111% (inactive). For the same compound, in [8], the viability stood at 102%. In addition, the inhibition in [2] is -2% (inactive). For the same compound, in [3], the fluorescence ratio (interference) is 1 (inactive). Moreover, the remaining activity in [4] was 87% (inactive). Further, the fold change is 1.04 (inactive) and 0.889 (inactive) and 0.97 (inactive) in [5] (setting [11]); 1.51 and 1.14 and 0.697 in assay [5] (setting [12]). Also, the cell count is 7050 and 9340 and 9400 in assay [5] (setting [13]); 6770 and 10500 and 9690 in assay [5] (setting [14]). In assay [6], the compound was classed as inactive. In addition, the z-score in [9] (setting [15]) was -0.419 (inactive); in [9] (setting [16]) it was -1.01; in assay [7] it was 0.305 (inactive) and -0.32 (inactive).

`CCCCCCCC/C=C\CCCCCCCC(=O)NCCc1ccc(O)c(O)c1`: the period change in assay [1] is 0.16 h (inactive). Also, in [2], the inhibition is -3% (inactive). Besides, in assay [3], the fluorescence ratio (interference) was 1 (inactive). Besides, the remaining activity in assay [4] is 113% (inactive). The fold change is 0.822 (inactive) and 1.01 (inactive) and 1 (inactive) in [5] (setting [11]); 1.55 and 1.58 and 0.782 in assay [5] (setting [12]). Also, the cell count in [5] (setting [13]) is 4510 and 5800 and 5520; in assay [5] (setting [14]) it was 5490 and 5740 and 5510. The compound was called inactive in [6]. Also, the z-score in [7] is -1.38 (inactive) and -0.82 (inactive).

On to `O=C1Cc2c([nH]c3ccc(Br)cc23)-c2ccccc2N1`, for which the period change in assay [1] is -0.835 h (active). Further, the parasite load remaining in [8] was 33% (inactive). Also, in assay [8], the viability is 64.2%. For the same compound, the inhibition in assay [2] was 1% (inactive). The fluorescence ratio (interference) in assay [3] was 1 (inactive). For the same compound, the remaining activity in assay [4] was 115% (inactive). Also, the fold change in assay [5] (setting [11]) was 1.11 (inactive) and 0.922 (inactive) and 1.05 (inactive); in assay [5] (setting [12]), 0.981 and 0.403 and 0.535. For the same compound, the cell count is 4020 and 4080 and 1060 in assay [5] (setting [13]); 3640 and 4430 and 1010 in [5] (setting [14]). In addition, the compound was called inactive in [6]. For the same compound, the z-score in [7] is -0.785 (inactive) and -0.43 (inactive).

As to `O=C1C(SCCO)=C(SCCO)C(=O)c2ccccc21`, in [1], the period change is -0.12 h (inactive). Besides, in assay [2], the inhibition was -3% (inactive). Besides, the fluorescence ratio (interference) in assay [3] is 1 (inactive). Moreover, the remaining activity in [4] was 112% (inactive). In addition, the fold change in [5] (setting [11]) was 1.25 (inactive) and 0.776 (inactive) and 0.848 (inactive); in assay [5] (setting [12]), 0.902 and 1.05 and 1.12. The cell count in assay [5] (setting [13]) is 1490 and 1050 and 1210; in assay [5] (setting [14]) it was 1190 and 1350 and 1420. Also, the fold fluorescence in assay [10] is 6.37 [at 161.1 µM] (inactive). Also, the compound was called inactive in [6]. Further, in [7], the z-score is -1.04 (inactive) and -0.82 (inactive).

With `Cc1ccc(-c2nn(C(C)(C)C)c3ncnc(N)c23)cc1`, the remaining activity in assay [4] is 109% (inactive). For the same compound, the fold change was 1.15 (inactive) and 0.969 (inactive) and 1.02 (inactive) in [5] (setting [11]); 0.8 and 0.845 and 0.764 in [5] (setting [12]). Further, the cell count is 850 and 2400 and 3230 in [5] (setting [13]); 738 and 2480 and 3170 in assay [5] (setting [14]). For the same compound, the fold fluorescence in assay [10] is 12.9 [at 177.7 µM] (inactive). The z-score in assay [9] (setting [15]) was 0.565 (inactive); in [9] (setting [16]), -0.238; in [7], 0.19 (inactive).

For `Clc1cccc(Nc2nnc(-c3ccccc3)c3ccccc23)c1`, the remaining activity in assay [4] is 100% (inactive). Further, the fold change in assay [5] (setting [11]) is 0.991 (inactive) and 0.925 (inactive); in assay [5] (setting [12]), 0.939 and 0.863. Also, the cell count in assay [5] (setting [13]) is 1790 and 6180; in assay [5] (setting [14]), 1810 and 6680. In addition, in [10], the fold fluorescence was 8.57 [at 150.7 µM] (inactive). The z-score in assay [7] was -1.22 (inactive).

`CC(C)(C)n1nc(-c2ccc(Cl)cc2)c2c(N)ncnc21`: the remaining activity in assay [4] was 92.2% (inactive). The fold change in [5] (setting [11]) is 1.17 (inactive) and 0.851 (inactive) and 0.882 (inactive); in [5] (setting [12]), 0.727 and 0.97 and 0.665. The cell count was 797 and 2420 and 4980 in assay [5] (setting [13]); 682 and 2850 and 5640 in assay [5] (setting [14]). Besides, the fold fluorescence in assay [10] was 4.87 [at 165.7 µM] (inactive). The z-score in assay [9] (setting [15]) is 0.749 (inactive); in assay [9] (setting [16]), -0.167; in assay [7], 1.28 (inactive).

For `CC(/C=C/c1cccc(Oc2ccc(F)cc2)c1)N(O)C(N)=O` (centres undefined), in [1], the period change is -0.095 h (inactive). Also, in assay [2], the inhibition was 0% (inactive). In addition, the fluorescence ratio (interference) in assay [3] was 1 (inactive). The remaining activity in assay [4] is 129% (inactive). Also, the fold change in [5] (setting [11]) was 1.07 (inactive) and 0.882 (inactive) and 0.954 (inactive); in assay [5] (setting [12]), 1.69 and 1.06 and 0.78. Further, the cell count in assay [5] (setting [13]) was 8210 and 4190 and 6640; in assay [5] (setting [14]), 7700 and 4750 and 6960. In assay [6], the result was inactive. In addition, in assay [7], the z-score was -1.33 (inactive) and -0.775 (inactive).

`CCCCCCCCCCCCCCCC(=O)OC(CC(=O)O)C[N+](C)(C)C` (centres undefined): the period change in assay [1] is 0.01 h (inactive). Also, the inhibition in assay [2] is -4% (inactive). The fluorescence ratio (interference) in assay [3] is 1 (inactive). Further, the remaining activity in [4] is 122% (inactive). Also, the fold change in assay [5] (setting [11]) is 1.09 (inactive) and 1.01 (inactive); in [5] (setting [12]), 0.674 and 0.826. Besides, the cell count in assay [5] (setting [13]) is 6530 and 7890; in assay [5] (setting [14]), 5960 and 7780. Moreover, the result in assay [6] was inactive. For the same compound, the z-score in assay [7] is -1.29 (inactive) and -1.24 (inactive).

As for `O=S(=O)(c1cccc2c(Cl)cccc12)N1CCCNCC1`, the period change in [1] is 0.09 h (inactive). Besides, in assay [2], the inhibition was -2% (inactive). Also, in assay [3], the fluorescence ratio (interference) is 1 (inactive). Moreover, in [4], the remaining activity was 97.3% (inactive). The fold change in [5] (setting [11]) is 1.19 (inactive) and 0.923 (inactive) and 0.938 (inactive); in assay [5] (setting [12]) it was 1.59 and 1.07 and 1. In addition, the cell count in assay [5] (setting [13]) was 6430 and 3010 and 7700; in assay [5] (setting [14]) it was 5390 and 3260 and 8210. Moreover, in assay [10], the fold fluorescence is 11.9 [at 153.9 µM] (inactive). The result in assay [6] was inactive. Also, the z-score in assay [7] is -0.995 (inactive) and -0.78 (inactive).

As to `COCc1nc2c([nH]1)c(=O)n(C)c(=O)n2CC(C)C`, the period change in [1] is -0.19 h (inactive). In assay [2], the inhibition is -4% (inactive). In [3], the fluorescence ratio (interference) was 0.9 (inactive). In addition, the remaining activity in assay [4] is 101% (inactive). Also, the fold change is 1.1 (inactive) and 0.916 (inactive) and 0.973 (inactive) in assay [5] (setting [11]); 1 and 1.13 and 0.871 in assay [5] (setting [12]). Besides, the cell count in [5] (setting [13]) is 11000 and 5700 and 9180; in assay [5] (setting [14]), 10000 and 6220 and 9430. Moreover, the fold fluorescence in assay [10] was 4.02 [at 187.8 µM] (inactive). Further, the call in assay [6] was inactive. Further, in assay [7], the z-score is 0.515 (inactive) and -0.165 (inactive).

In the case of `C[C@H](NC(=O)/C(C#N)=C/c1ccc(O)c(O)c1)c1ccccc1`, the period change in [1] was 0.035 h (inactive). Also, the inhibition in [2] was -1% (inactive). Also, in assay [3], the fluorescence ratio (interference) is 1 (inactive). Besides, the remaining activity in [4] was 111% (inactive). In addition, the fold change in assay [5] (setting [11]) was 0.957 (inactive) and 0.876 (inactive); in [5] (setting [12]) it was 2.11 and 1.78. In addition, the cell count in [5] (setting [13]) was 6810 and 7420; in assay [5] (setting [14]), 7120 and 8470. Moreover, the result in assay [6] was inactive. In assay [7], the z-score is -1 (inactive) and -0.545 (inactive).
